The nature of experiment [1]: qHTS for Inhibitors of ATXN expression: Validation (AID 588378; active means well fitted curve in the direction sought with a large enough effect; an effect the other way counts as inactive or inconclusive; further: series mostly up to about 57 µM; on the % scale 0 is the no-effect control and ±100 the full control effect; nearly all actives have a fitted effect of over 75% in size). An outline of the steps:
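After a 2 h attachment and 24 h compound incubation, HEK293-ATXN2-FFLuc wells are read for fluorescence at 405 nm excitation/525 nm emission as a viability measure, then for Bright-Glo luminescence reflecting ATXN2 expression.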

In experiment [2] the target is Estrogen receptor (Homo sapiens) (UniProt P03372). In words: qHTS assay for small molecule antagonists of estrogen receptor alpha signaling (AID 588513; active means well fitted curve in the direction sought with a large enough effect in the signal ratio, with a control signal flat, not every such curve was filed as active; the % refers to the signal ratio; further: on the % scale 0 is the no-effect control and ±100 the full control effect). Put shortly:
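Antagonist-mode qHTS in ER-alpha-UAS-bla HEK 293 cells: compound titration, 0.5nM estradiol for 18 h, CCF4 fluorescence, Hill-derived IC50.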

Experiment [3] shares this target. The experiment can be described thus: qHTS assay for small molecule agonists of estrogen receptor alpha signaling (AID 588514).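 Further: 0% = vehicle only and 100% = reference agonist; nearly all actives have a fitted effect of over 70% in size.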 Put shortly: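 Efficacy is expressed against 20 nM 17-beta-estradiol (100%) and DMSO basal (0%); EC50 from Hill equation. Assay: beta-lactamase reporter in ER-alpha-UAS-bla HEK 293 cells, 18 h compound incubation, CCF4 detection.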
Experiment [4] deals with Bile acid receptor (Homo sapiens) (UniProt Q96RI1). The experiment can be described thus: qHTS assay for small molecule antagonists of farnesoid X receptor signaling (AID 588526). Further: on the % scale 0 is the no-effect control and ±100 the full control effect. Put shortly:
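Antagonist mode: titrated compounds tested against chenodeoxycholic acid stimulation (normalized to 50 uM CDCA and DMSO) in GeneBLAzer HEK293T cells for 16 h. Beta-lactamase read by CCF4 fluorescence; IC50 from Hill fits.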
For orientation: Quantitative high-throughput screening tests each substance at several concentrations.

Experiment [5] has as its target Glucocorticoid receptor (Homo sapiens) (UniProt P04150). The experiment can be described thus: qHTS assay for small molecule agonists of glucocorticoid receptor signaling (AID 588532; active means well fitted curve in the direction sought with a large enough effect in the signal ratio, with a control signal flat; the % refers to the signal ratio;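 further: 100% = dexamethasone at 0.1 µM and 0% = DMSO only wells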). Conditions: HeLa MMTV-bla, beta-lactamase ratio, agonist, 18 h; stronger effect = higher value; percent of dexamethasone control, DMSO zero. An outline of the steps: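 Cells were plated and rested 3-5 h at 37 C, compounds were added in titration and incubated 18 h, then CCF4 substrate was loaded for 2 h at RT before reading blue/green fluorescence. EC50 came from Hill-equation fitting.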

Experiment [6] has the same target. In words: qHTS assay for small molecule antagonists of glucocorticoid receptor signaling (AID 588533; active means well fitted inhibition curve with a large enough effect in the signal ratio, with a control signal flat, not every such curve was filed as active; the % refers to the signal ratio; further: on the % scale 0 is the no-effect control and ±100 the full control effect). An outline of the steps: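 Antagonist-mode qHTS: compound titrations added to GRE-bla HeLa cells, then dexamethasone 2 nM final; 18 h, 37 C. CCF4 FRET fluorescence normalized to dexamethasone and DMSO; IC50 from Hill fit.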
Experiment [7] can be described thus: qHTS assay for small molecule antagonists of peroxisome proliferator-activated receptor delta signaling (AID 588535; active means well fitted inhibition curve with a large enough effect in the signal ratio, with a control signal flat, not every such curve was filed as active; the % refers to the signal ratio;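 on max response: cells co-treated with a PPAR-delta agonist as stimulator during compound exposure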). The following applies: HEK293T PPARd-UAS-bla, beta-lactamase FRET ratio, 18 h; 460 nm channel. An outline of the steps:
(§1)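 Fluorescence from CCF4-loaded GeneBLAzer PPAR-delta-UAS-bla HEK293T cells (2 hrs RT loading) quantified reporter inhibition after an 18 hr, 37 C compound exposure across a titration.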

In experiment [8] the target is Peroxisome proliferator-activated receptor delta (Homo sapiens) (UniProt Q03181). The experiment is described as above. Put shortly:
as §1

In experiment [9] the target is Peroxisome proliferator-activated receptor gamma (Homo sapiens) (UniProt P37231). In words: qHTS assay for small molecule agonists of peroxisome proliferator-activated receptor gamma signaling (AID 588536; active means well fitted curve in the direction sought with a large enough effect in the signal ratio, with a control signal flat, not every such curve was filed as active; the % refers to the signal ratio;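 further: 0% = DMSO basal wells and 100% = rosiglitazone at 2 µM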). An outline of the steps:
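Compound treatment: 16 h, 37 C, HEK293 GeneBLAzer cells. Detection: CCF4, 2 h RT. Values: Hill-fit EC50, efficacy as % of 2 uM rosiglitazone.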

Experiment [10] has the same target. In words: qHTS assay for small molecule antagonists of peroxisome proliferator-activated receptor gamma signaling (AID 588537; active means well fitted inhibition curve with a large enough effect in the signal ratio, with a control signal flat, not every such curve was filed as active; the % refers to the signal ratio;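 further: reporter cells co-stimulated with 50 nM rosiglitazone agonist during compound treatment; % of control where 0% means no effect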). Put shortly:
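Fluorescence at 460 and 530 nm (405 nm excitation) reported beta-lactamase cleavage of CCF4 after 2 h room-temperature loading. HEK293 reporter cells in 1% charcoal/dextran-treated FBS had received compound and rosiglitazone for 16 h.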

The target in experiment [11] is Vitamin D3 receptor (Homo sapiens) (UniProt P11473). The experiment can be described thus: qHTS assay for small molecule antagonists of vitamin D receptor signaling (AID 588541).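 Further: receptor activated by calcitriol during compound treatment; series mostly up to about 77 µM; on the % scale 0 is the no-effect control and ±100 the full control effect.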 An outline of the steps: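 VDR-UAS-bla HEK293T cells in 2% charcoal-stripped FBS were stimulated with 1-alpha,25-dihydroxyvitamin D3 (3 nM final) plus compound for 16 h at 37 C. The beta-lactamase CCF4 readout was normalized to 50 nM agonist and DMSO, and Hill fits gave IC50.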

The target is the same in experiment [12]. The experiment can be described thus: qHTS assay for small molecule agonists of vitamin D receptor signaling (AID 588543).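 Further: 0% = DMSO basal and 100% = reference agonist control.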 Put shortly:
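Measured: β-lactamase reporter activity (CCF4, 405 nm excitation, 460/530 nm emission) in HEK293T VDR-UAS-bla cells after 16 h compound exposure at 37 °C. Normalization against 50 nM 1α,25-dihydroxyvitamin D3 and DMSO; Hill-fit EC50.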

The nature of experiment [13]: qHTS assay for small molecule agonists of retinoid X receptor alpha signaling (AID 588544).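 On activation: 0% = DMSO basal wells and 100% = reference agonist.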 The following applies: HEK293T RXRa-UAS-bla, beta-lactamase reporter, 18 h; 530 nm emission.
Experiment [14] addresses Retinoic acid receptor RXR-alpha (Homo sapiens) (UniProt P19793). The experiment is described as above.
The target of experiment [15] is Thyroid hormone receptor beta (Homo sapiens) (UniProt P10828). In words: qHTS assay for small molecule agonists of thyroid hormone receptor beta signaling (AID 588545). Put shortly: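 In this cell-based screen, titrated compounds act on HEK 293 cells held in medium with 2% charcoal/dextran FBS, NEAA and pyruvate for 18 hrs at 37 C. Responses are expressed relative to T3 (10 nM) as 100% and basal DMSO as 0%.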

A short description of experiment [16]: qHTS assay for small molecule antagonists of retinoid X receptor alpha signaling (AID 588546; active means well fitted inhibition curve with a large enough effect in the signal ratio, with a control signal flat, not every such curve was filed as active; the % refers to the signal ratio). The following applies: HEK293T RXRa-UAS-bla, beta-lactamase ratio, antagonist mode; measured here: W530 green channel, cytotoxicity proxy. Put shortly:
(§2)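 Beta-lactamase reporter inhibition, read as CCF4 fluorescence ratio (ex 405, em 460/530 nm) after 2 h at RT. HEK293T UAS-bla cells, 2500/well, were stimulated with 9-cis-RA at 500 or 100 nM final alongside test compound for 18 h at 37 C.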

The target in experiment [17] is Retinoic acid receptor RXR-alpha (Homo sapiens) (UniProt P19793). The description is as above. The following applies: HEK293T RXRa-UAS-bla, beta-lactamase ratio, antagonist mode. Put shortly: as §2
In experiment [18] the target is DNA dC->dU-editing enzyme APOBEC-3G (Homo sapiens) (UniProt Q9HC16). In words: qHTS for inhibitors of Vif-A3G interactions: Validation (AID 588379; active means well fitted curve in the direction sought with a large enough effect; an effect the other way counts as inactive or inconclusive; further: 0% is about no effect). Put shortly: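 Yellow fluorescence (Ex 488, Em 500-530) of Vif-coexpressing HeLa A3G-eYFP cells, scanned by Acumen cytometer, reports blocked A3G degradation. Cells plated at 700/well overnight at 37 deg C before compound addition, then a further overnight compound incubation at 37 deg C.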

Experiment [19] deals with Androgen receptor (Homo sapiens) (UniProt P10275). The experiment can be described thus: qHTS assay for small molecule agonists of androgen receptor signaling (AID 588515; active means well fitted curve in the direction sought with a large enough effect in the signal ratio, with a control signal flat; the % refers to the signal ratio; further: on the % scale 0 is the no-effect control and ±100 the full control effect). The following applies: AR-UAS-bla HEK293, beta-lactamase ratio, agonist 16 h; stronger effect = higher value. An outline of the steps: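 Stimulation of an AR-responsive β-lactamase reporter in GripTite HEK293 cells was measured after 16 h compound exposure at 37 °C, via CCF4 fluorescence after 2 h RT. EC50 from Hill fits, normalized to R1881 at 30 nM.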

Several values for one entry are separate records, joined by “and”; a condition that tells them apart may be missing. Equal values may be shown once. Results filed as inconclusive are left out. Activity calls are given as the source filed them. Unless noted, the call rests on the fitted dose curve.

Chain of Estrogen receptor (Homo sapiens) (P03372 whole entry, looked up): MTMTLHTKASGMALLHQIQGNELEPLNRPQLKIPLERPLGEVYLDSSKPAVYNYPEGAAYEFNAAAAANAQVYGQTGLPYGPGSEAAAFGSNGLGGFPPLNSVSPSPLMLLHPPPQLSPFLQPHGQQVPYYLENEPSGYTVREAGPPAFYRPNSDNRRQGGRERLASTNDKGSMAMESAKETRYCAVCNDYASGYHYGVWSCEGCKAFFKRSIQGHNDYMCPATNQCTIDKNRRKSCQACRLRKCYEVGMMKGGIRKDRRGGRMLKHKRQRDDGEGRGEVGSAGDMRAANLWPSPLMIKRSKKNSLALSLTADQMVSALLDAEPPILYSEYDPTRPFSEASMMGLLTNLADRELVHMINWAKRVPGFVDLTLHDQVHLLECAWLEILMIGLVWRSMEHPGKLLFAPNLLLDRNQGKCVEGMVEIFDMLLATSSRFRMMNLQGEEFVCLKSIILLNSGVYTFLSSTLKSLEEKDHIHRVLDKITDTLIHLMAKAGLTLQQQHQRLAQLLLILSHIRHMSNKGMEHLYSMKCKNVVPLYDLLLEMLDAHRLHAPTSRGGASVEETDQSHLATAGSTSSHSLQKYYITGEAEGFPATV
Chain of Peroxisome proliferator-activated receptor delta (Homo sapiens) (Q03181 whole entry, looked up): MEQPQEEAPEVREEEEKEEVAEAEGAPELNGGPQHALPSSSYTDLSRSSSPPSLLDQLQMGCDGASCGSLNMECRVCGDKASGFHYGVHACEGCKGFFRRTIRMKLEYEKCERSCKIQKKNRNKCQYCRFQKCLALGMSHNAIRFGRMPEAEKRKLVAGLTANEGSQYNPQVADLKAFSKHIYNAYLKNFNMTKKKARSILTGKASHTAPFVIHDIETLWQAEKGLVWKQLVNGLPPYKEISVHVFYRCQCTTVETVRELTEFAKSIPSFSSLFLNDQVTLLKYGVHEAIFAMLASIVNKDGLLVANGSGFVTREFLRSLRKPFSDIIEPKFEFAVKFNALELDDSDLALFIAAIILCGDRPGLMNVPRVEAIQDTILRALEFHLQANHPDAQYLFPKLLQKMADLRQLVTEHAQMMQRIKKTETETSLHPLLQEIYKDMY
Chain of Vitamin D3 receptor (Homo sapiens) (P11473 whole entry, looked up): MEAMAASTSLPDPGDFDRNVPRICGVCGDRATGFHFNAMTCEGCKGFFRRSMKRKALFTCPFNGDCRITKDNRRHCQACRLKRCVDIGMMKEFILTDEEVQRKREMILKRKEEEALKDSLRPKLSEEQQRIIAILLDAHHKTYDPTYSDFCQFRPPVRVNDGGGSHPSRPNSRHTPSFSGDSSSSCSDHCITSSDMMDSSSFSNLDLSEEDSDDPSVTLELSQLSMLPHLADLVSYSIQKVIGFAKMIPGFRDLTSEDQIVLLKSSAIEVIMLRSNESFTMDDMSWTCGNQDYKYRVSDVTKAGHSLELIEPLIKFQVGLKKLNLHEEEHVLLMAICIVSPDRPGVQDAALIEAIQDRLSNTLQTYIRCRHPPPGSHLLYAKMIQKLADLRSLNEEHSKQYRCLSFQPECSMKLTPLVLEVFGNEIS
Chain of Androgen receptor (Homo sapiens) (P10275 whole entry, looked up): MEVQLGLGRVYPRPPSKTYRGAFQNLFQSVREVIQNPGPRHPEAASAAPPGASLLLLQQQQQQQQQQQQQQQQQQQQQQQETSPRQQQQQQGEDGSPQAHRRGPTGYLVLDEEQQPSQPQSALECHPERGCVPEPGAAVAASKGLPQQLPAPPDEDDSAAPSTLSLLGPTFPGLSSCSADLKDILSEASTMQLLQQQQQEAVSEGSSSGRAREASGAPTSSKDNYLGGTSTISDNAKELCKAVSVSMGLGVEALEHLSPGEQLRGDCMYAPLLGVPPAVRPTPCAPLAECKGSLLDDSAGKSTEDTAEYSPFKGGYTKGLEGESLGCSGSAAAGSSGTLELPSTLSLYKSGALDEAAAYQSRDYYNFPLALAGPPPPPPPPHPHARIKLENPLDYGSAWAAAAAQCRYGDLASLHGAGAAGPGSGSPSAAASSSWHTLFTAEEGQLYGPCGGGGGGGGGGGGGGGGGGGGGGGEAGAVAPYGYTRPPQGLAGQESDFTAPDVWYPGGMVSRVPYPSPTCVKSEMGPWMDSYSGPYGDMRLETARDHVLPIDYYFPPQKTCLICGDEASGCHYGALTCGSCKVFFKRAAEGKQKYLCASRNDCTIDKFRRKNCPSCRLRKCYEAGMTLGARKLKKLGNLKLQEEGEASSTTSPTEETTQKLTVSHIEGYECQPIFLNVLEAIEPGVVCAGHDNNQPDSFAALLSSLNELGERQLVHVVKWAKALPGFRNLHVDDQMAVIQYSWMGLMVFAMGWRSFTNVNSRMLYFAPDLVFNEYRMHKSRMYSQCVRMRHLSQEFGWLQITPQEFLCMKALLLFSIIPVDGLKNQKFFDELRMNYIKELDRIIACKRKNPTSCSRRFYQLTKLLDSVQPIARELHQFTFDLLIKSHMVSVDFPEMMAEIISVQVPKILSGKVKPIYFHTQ
Chain of Thyroid hormone receptor beta (Homo sapiens) (P10828 whole entry, looked up): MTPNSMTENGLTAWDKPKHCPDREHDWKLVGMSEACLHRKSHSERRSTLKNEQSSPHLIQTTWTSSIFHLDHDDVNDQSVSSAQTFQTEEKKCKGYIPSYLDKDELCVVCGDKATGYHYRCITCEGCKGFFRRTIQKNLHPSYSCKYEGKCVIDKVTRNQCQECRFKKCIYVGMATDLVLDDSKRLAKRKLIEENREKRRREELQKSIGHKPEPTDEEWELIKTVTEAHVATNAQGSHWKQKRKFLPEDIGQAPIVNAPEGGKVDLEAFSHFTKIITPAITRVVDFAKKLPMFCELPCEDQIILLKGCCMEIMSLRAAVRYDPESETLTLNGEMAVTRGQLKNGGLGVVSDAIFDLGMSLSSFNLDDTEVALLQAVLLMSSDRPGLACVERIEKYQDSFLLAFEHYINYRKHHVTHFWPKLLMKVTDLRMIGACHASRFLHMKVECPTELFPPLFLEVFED
Chain of Glucocorticoid receptor (Homo sapiens) (P04150 whole entry, looked up): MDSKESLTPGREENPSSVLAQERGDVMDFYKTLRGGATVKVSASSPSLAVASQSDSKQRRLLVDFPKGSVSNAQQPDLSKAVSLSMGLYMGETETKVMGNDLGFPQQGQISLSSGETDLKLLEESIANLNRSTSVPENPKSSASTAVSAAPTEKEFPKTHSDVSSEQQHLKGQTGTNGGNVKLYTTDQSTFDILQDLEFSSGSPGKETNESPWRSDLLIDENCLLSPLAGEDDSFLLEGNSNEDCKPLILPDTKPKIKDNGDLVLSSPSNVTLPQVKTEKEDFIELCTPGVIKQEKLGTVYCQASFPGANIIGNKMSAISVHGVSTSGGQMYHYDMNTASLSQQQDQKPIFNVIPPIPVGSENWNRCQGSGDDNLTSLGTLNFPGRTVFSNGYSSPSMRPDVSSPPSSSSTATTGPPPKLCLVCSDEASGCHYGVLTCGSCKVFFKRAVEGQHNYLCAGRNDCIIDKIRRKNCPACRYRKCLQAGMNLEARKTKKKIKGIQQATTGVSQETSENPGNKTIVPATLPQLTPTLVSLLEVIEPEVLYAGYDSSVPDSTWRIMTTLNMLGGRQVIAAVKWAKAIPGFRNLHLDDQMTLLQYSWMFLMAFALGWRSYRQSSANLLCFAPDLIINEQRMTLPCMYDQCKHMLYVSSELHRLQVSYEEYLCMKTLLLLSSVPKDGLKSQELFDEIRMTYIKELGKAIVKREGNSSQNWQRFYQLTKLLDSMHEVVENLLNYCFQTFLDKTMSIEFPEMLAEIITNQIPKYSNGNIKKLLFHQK
Chain of Retinoic acid receptor RXR-alpha (Homo sapiens) (P19793 whole entry, looked up): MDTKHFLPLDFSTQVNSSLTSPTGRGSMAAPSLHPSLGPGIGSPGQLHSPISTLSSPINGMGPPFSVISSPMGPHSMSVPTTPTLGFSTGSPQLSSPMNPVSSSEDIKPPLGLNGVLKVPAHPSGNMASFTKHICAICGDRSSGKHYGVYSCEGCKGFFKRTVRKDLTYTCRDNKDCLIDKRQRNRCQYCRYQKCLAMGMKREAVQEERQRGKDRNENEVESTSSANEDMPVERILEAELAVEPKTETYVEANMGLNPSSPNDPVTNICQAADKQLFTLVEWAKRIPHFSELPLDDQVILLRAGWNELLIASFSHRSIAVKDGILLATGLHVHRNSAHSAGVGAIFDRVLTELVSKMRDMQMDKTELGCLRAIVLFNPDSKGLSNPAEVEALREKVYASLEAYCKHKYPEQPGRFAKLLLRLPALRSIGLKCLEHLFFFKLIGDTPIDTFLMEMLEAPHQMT
Chain of Peroxisome proliferator-activated receptor gamma (Homo sapiens) (P37231 whole entry, looked up): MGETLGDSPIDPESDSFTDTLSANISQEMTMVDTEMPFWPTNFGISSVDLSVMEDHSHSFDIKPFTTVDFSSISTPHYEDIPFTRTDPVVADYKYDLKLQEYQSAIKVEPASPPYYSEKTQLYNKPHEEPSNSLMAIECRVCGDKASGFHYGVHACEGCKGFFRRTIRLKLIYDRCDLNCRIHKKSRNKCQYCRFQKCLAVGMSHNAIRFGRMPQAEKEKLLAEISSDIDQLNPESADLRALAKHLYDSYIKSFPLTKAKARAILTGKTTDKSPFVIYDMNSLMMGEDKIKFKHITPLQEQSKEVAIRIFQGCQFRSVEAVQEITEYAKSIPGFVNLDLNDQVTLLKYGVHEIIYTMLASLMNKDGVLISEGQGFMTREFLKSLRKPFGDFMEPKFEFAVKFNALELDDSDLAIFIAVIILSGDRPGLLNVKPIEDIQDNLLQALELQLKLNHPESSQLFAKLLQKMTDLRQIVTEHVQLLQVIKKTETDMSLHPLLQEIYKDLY
Chain of DNA dC->dU-editing enzyme APOBEC-3G (Homo sapiens) (Q9HC16 whole entry, looked up): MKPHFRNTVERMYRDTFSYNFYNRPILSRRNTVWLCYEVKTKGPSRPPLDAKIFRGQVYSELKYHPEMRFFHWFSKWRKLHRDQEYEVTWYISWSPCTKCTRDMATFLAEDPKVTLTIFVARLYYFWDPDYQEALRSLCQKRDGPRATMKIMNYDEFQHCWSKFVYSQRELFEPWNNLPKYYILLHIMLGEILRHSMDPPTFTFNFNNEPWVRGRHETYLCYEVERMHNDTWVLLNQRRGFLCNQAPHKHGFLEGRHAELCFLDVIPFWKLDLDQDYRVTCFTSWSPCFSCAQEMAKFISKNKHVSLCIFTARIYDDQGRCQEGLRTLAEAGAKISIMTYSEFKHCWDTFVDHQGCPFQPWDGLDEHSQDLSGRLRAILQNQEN

As to `Cc1cn([C@H]2C[C@H](N=[N+]=[N-])[C@@H](CO)O2)c(=O)[nH]c1=O`, the Potency result in experiment [1], in [4], in [6] and in experiment [10] was “inactive” each time. Also, the outcome in [2], in experiment [3], in experiment [8], in [9], in [11] and in experiment [12] was inactive. Moreover, the outcome in experiment [14] and in [15] was inactive. The activation in experiment [5] was -3.02% (inactive) and 6.31% (inactive). The max response is 16% in [7]; 27.7% and 12.8% in experiment [13]; 15.5% and -2.05% in experiment [16]; 5.84% (inactive) and -2.64% (inactive) in experiment [17].

With `O=C(c1ccc(F)cc1)C1CCN(CCn2c(=O)[nH]c3ccccc3c2=O)CC1`, the Potency entry in experiment [1] is “inactive”. In experiment [18], the call was inactive.

Turning to `Cc1ccc(C(=O)Nc2ccc(S(=O)(=O)O)c3cc(S(=O)(=O)O)cc(S(=O)(=O)O)c23)cc1NC(=O)c1cccc(NC(=O)Nc2cccc(C(=O)Nc3cc(C(=O)Nc4ccc(S(=O)(=O)O)c5cc(S(=O)(=O)O)cc(S(=O)(=O)O)c45)ccc3C)c2)c1`, in experiment [1], the Potency result was “inactive”. Moreover, the result in experiment [18] was inactive.

As for `NCCS(=O)(=O)O`, the Potency entry in [1], in [6] and in [10] was “inactive” throughout. In addition, the result in [18], in [2], in experiment [3], in experiment [9], in [11] and in [12] was inactive. In addition, the compound was classed as inactive in experiment [14] and in experiment [15]. For the same compound, the activation in [5] is 1.42% (inactive). Besides, the max response in experiment [13] was -14.9%; in experiment [16], -6.13%; in experiment [17] it was -0.744% (inactive).

In the case of `C[C@H]1c2cccc(O)c2C(O)=C2C(=O)[C@]3(O)C(O)=C(C(N)=O)C(=O)[C@@H](N(C)C)[C@@H]3[C@@H](O)[C@@H]21`, the Potency result in experiment [1] is “inactive”.

As for `COc1cc2c(c(OC)c1OC)-c1ccc(OC)c(=O)cc1[C@@H](NC(C)=O)CC2`, in experiment [1], the Potency result was “inactive”. Also, the outcome in experiment [18], in experiment [3], in experiment [12] and in experiment [15] was inactive. Further, the activation in [19] was -5.98% (inactive) and 0.799% (inactive) and 0.899% (inactive).

Regarding `NC(=O)OCC(COC(N)=O)c1ccccc1`, the Potency result in [1] was “inactive”. Besides, in experiment [18], the outcome was inactive.

Take `COc1ccc2[nH]cc(CCNC(C)=O)c2c1`: the Potency entry in experiment [1], in experiment [4], in [6] and in experiment [10] was “inactive” each time. Besides, the result in experiment [18], in experiment [2], in [3], in [8], in [9] and in experiment [11] was inactive. In addition, the outcome in [12], in [14] and in experiment [15] was inactive. Moreover, the activation in experiment [5] is -4.76% (inactive) and 1.7% (inactive) and -3.63% (inactive). Further, the max response in [7] is 14.8% and 21.6% and 4.95%; in experiment [13] it was 4.26% and -2.38% and 20.7%; in experiment [16], 15.5% and 6.29% and -2.26%; in [17], 0.955% (inactive) and -6.07% (inactive) and -2.21% (inactive).

Regarding `Cn1ccc2cc3c(cc21)CCN3C(=O)Nc1cccnc1`, the Potency entry in experiment [1] is “inactive”. Also, the outcome in experiment [18] was inactive.

On to `CCC1(c2ccccc2)C(=O)NCNC1=O`, for which the Potency entry in [1], in experiment [4], in [6] and in experiment [10] was “inactive” in each case. The result in experiment [18], in [9], in [11], in [12], in experiment [14] and in [15] was inactive. For the same compound, in [5], the activation is -1.52% (inactive) and -4.43% (inactive). Further, the max response was -2.48% and -11.6% in [13]; -5.6% and -16.4% in experiment [16]; 16.1% (inactive) and -15.5% (inactive) in experiment [17].

In the case of `COc1cc2nc(N(C)CCCNC(=O)C3CCCO3)nc(N)c2cc1OC` (configuration not stated), the Potency entry in experiment [1] is “inactive”.

For `CN1C(C(=O)Nc2ccccn2)=C(O)c2ccccc2S1(=O)=O`, in experiment [1], the Potency result was “inactive”. Moreover, the result in [18] was inactive.

(Values after PubChem BioAssay (NCATS).)
